# Columns and labels:
# Assay in all cases: DAPPL (digital affinity profiling via proximity ligation, sequencing); 10 mM Tris-HCl pH 7.5, 50 mM NaCl, 1 mM DTT, 4% glycerol, room temperature, 30 min; GST-TFs on glutathione beads, 16-mer random dsDNA library, 0.1% formaldehyde crosslink after washing; high values mean tight binding
# FLI1 = molecular target: T1, FLI1 (Homo sapiens, UniProt Q01543 1-452); conditions: protein: recombinant; tags: N-terminal GST; dsDNA, one strand shown
# T1 sequence: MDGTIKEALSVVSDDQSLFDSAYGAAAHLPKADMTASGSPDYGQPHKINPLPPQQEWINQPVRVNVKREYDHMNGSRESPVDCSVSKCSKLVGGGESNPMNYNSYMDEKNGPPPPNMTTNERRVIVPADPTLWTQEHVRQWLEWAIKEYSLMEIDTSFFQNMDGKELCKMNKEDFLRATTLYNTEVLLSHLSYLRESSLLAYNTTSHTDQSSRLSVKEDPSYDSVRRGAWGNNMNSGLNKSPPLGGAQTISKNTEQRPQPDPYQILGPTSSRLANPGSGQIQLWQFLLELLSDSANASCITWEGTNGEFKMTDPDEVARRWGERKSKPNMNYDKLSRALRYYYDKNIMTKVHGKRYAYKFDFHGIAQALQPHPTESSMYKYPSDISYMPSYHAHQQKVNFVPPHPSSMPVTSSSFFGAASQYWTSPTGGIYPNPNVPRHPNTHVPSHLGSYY
# Summary of the method: (§1)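 Beads coated with glutathione captured GST-fused human transcription factors that had been expressed in yeast, and the factors were then given DNA barcodes and pooled with a tag-only sample. The pools were incubated with 200 nmole of a random double-stranded 16-mer DNA library in Tris/NaCl/DTT/glycerol buffer for 30 min at room temperature, washed, crosslinked with 0.1% formaldehyde and proximity-ligated with BsaI/T4 ligase at 37 °C for 1 h. PCR amplification and Illumina NextSeq500 sequencing came last. Binding signal is each hexamer's read frequency for a factor divided by its frequency for the tag-only sample.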
# ELK1 = molecular target: T2, ELK1 (Homo sapiens, UniProt P19419 1-428); conditions: protein: recombinant; tags: N-terminal GST; dsDNA, one strand shown
# T2 sequence: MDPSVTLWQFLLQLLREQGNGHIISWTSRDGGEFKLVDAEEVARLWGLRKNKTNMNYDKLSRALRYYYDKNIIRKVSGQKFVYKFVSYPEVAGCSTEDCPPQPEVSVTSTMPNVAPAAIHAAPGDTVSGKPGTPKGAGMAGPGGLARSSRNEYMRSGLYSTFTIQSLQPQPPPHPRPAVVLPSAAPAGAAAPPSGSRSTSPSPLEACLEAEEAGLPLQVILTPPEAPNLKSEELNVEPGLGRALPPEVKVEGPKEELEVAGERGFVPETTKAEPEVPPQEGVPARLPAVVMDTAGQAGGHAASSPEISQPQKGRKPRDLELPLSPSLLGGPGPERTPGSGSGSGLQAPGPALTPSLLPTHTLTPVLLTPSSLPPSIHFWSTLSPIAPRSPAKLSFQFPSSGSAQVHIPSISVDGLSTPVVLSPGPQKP
# Summary of the method: as §1
# GABPA = molecular target: T3, GABPA (Homo sapiens, UniProt Q06546 1-454); conditions: protein: recombinant; tags: N-terminal GST; dsDNA, one strand shown
# T3 sequence: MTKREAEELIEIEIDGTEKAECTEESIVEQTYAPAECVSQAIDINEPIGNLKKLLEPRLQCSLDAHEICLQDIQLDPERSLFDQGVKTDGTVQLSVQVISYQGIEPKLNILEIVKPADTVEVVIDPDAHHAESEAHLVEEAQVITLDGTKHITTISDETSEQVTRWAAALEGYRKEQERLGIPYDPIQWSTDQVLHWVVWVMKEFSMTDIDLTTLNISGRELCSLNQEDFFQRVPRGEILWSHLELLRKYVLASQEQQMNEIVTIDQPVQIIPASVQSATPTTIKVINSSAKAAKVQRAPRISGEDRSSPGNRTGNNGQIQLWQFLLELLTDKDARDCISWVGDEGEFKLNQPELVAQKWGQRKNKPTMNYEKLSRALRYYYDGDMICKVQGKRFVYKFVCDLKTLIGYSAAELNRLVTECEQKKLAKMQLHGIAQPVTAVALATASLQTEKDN
# Summary of the method: as §1
# ERG = molecular target: T4, ERG (Homo sapiens, UniProt P11308 1-479); conditions: protein: recombinant; tags: N-terminal GST; dsDNA, one strand shown
# T4 sequence: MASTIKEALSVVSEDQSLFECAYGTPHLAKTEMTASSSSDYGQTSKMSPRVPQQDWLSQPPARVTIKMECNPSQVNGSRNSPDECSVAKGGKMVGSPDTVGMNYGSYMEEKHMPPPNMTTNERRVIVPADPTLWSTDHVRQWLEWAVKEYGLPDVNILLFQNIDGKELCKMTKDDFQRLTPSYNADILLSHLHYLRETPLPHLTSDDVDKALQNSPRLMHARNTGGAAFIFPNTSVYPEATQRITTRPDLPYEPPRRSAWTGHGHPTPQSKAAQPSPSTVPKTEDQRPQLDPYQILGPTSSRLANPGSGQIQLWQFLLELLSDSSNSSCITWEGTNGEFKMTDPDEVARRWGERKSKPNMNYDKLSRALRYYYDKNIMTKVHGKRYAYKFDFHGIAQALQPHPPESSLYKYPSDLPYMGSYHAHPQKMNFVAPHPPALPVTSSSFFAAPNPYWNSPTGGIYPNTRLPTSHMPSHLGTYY
# Summary of the method: as §1
# ELF1 = ELF1 (Homo sapiens, UniProt P32519 1-619); conditions: protein: recombinant; tags: N-terminal GST; dsDNA, one strand shown
# Summary of the method: as §1
# EHF = molecular target: T5, EHF (Homo sapiens, UniProt Q9NZC4 1-300); conditions: protein: recombinant; tags: N-terminal GST; dsDNA, one strand shown
# T5 sequence: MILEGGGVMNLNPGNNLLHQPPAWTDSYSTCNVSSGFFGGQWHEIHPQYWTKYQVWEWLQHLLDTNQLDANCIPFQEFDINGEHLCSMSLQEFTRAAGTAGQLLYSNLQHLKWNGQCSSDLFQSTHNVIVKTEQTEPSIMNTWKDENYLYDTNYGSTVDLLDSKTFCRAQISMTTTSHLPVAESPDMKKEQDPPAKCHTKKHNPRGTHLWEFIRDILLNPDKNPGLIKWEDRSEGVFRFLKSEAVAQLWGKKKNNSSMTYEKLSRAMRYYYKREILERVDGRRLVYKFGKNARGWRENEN
# Summary of the method: as §1
# SPI1 = SPI1 (Homo sapiens, UniProt P17947 1-270); conditions: protein: recombinant; tags: N-terminal GST; dsDNA, one strand shown
# Summary of the method: as §1
# SPIB = SPIB (Homo sapiens, UniProt Q01892 1-262); conditions: protein: recombinant; tags: N-terminal GST; dsDNA, one strand shown
# Summary of the method: as §1
# ELK3 = molecular target: T6, ELK3 (Homo sapiens, UniProt P41970 1-407); conditions: protein: recombinant; tags: N-terminal GST; dsDNA, one strand shown
# T6 sequence: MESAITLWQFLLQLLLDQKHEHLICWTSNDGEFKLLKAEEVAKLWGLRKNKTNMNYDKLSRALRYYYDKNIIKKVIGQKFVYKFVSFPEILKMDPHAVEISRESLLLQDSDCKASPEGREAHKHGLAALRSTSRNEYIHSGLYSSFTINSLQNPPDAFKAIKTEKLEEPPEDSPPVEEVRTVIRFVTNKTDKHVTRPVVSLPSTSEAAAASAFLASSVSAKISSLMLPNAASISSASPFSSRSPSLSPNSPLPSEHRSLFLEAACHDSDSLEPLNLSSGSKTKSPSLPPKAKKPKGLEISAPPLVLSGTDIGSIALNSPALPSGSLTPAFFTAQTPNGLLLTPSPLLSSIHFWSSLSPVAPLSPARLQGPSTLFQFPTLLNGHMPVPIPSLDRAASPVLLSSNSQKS
# Summary of the method: as §1
# FEV = molecular target: T7, FEV (Homo sapiens, UniProt Q99581 1-238); conditions: protein: recombinant; tags: N-terminal GST; dsDNA, one strand shown
# T7 sequence: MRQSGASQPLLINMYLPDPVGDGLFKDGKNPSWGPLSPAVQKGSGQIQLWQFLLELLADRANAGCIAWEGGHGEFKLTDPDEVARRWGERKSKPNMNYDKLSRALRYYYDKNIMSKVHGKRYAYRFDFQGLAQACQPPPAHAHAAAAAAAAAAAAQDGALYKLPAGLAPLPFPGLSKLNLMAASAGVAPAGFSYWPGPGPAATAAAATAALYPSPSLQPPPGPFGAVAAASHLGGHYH
# Summary of the method: as §1
# ETV5 = ETV5 (Homo sapiens, UniProt P41161 1-510); conditions: protein: recombinant; tags: N-terminal GST; dsDNA, one strand shown
# Summary of the method: as §1
# HSF1 = HSF1 (Homo sapiens, UniProt Q00613 1-529); conditions: protein: recombinant; tags: N-terminal GST; chain copies: 3; dsDNA, one strand shown
# Summary of the method: as §1
# SPIC = molecular target: T8, SPIC (Homo sapiens, UniProt Q8N5J4 1-248); conditions: protein: recombinant; tags: N-terminal GST; dsDNA, one strand shown
# T8 sequence: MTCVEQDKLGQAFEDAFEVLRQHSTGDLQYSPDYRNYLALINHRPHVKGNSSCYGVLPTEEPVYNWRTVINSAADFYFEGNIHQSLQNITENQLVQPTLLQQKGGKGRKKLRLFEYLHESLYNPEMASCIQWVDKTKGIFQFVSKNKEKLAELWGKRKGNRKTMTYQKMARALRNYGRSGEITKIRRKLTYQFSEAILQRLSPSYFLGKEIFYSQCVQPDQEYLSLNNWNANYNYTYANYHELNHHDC
# Summary of the method: as §1
# ELF4 = ELF4 (Homo sapiens, UniProt Q99607 1-663); conditions: protein: recombinant; tags: N-terminal GST; dsDNA, one strand shown
# Summary of the method: as §1
# ELK4 = molecular target: T9, ELK4 (Homo sapiens, UniProt P28324-2 1-405); conditions: protein: recombinant; tags: N-terminal GST; dsDNA, one strand shown
# T9 sequence: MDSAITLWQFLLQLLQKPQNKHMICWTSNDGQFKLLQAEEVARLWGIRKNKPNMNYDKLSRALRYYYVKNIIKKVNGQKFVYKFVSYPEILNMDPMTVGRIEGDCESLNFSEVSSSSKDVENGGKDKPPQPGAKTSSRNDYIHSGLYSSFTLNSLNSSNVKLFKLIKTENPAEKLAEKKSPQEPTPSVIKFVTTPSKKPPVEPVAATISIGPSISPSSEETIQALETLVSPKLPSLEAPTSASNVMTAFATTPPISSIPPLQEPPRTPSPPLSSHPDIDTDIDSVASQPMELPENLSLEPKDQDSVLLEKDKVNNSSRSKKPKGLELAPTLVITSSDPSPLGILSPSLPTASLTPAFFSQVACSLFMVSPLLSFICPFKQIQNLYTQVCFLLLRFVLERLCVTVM
# Summary of the method: as §1
# ETV2 = molecular target: T10, ETV2 (Homo sapiens, UniProt O00321 1-342); conditions: protein: recombinant; tags: N-terminal GST; dsDNA, one strand shown
# T10 sequence: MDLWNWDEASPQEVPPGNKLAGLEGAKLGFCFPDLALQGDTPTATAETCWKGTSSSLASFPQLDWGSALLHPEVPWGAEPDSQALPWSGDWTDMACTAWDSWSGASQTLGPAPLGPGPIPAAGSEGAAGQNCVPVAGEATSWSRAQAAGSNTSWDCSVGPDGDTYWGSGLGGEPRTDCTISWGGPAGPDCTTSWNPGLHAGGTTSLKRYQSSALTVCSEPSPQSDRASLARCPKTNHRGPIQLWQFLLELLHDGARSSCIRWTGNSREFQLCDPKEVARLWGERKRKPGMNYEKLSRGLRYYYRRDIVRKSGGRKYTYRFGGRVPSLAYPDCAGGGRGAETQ
# Summary of the method: as §1
# ELF3 = molecular target: T11, ELF3 (Homo sapiens, UniProt P78545 1-371); conditions: protein: recombinant; tags: N-terminal GST; dsDNA, one strand shown
# T11 sequence: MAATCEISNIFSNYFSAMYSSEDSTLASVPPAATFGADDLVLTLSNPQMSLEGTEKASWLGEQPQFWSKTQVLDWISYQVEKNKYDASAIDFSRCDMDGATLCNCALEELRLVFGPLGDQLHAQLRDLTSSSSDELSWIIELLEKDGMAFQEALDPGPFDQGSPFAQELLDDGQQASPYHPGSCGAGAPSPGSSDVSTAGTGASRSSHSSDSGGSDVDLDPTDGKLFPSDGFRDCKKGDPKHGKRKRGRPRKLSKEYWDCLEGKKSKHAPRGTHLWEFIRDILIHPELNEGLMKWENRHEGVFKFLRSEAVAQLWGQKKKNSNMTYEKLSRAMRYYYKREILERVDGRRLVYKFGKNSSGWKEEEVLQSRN
# Summary of the method: as §1
# CRX = CRX (Homo sapiens, UniProt O43186 1-299); conditions: protein: recombinant; tags: N-terminal GST; dsDNA, one strand shown
# Summary of the method: as §1
# ETV1 = ETV1 (Homo sapiens, UniProt P50549 1-477); conditions: protein: recombinant; tags: N-terminal GST; dsDNA, one strand shown
# Summary of the method: as §1
# Chain of CRX (O43186 whole entry): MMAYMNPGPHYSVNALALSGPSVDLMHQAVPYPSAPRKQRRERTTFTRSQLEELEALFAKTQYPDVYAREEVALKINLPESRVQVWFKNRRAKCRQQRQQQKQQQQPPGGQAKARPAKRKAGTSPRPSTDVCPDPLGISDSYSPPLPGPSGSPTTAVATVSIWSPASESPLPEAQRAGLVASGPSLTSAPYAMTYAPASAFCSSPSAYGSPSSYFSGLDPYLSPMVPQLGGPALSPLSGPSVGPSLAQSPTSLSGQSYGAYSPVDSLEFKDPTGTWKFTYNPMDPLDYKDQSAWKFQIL
# Chain of HSF1 (Q00613 whole entry): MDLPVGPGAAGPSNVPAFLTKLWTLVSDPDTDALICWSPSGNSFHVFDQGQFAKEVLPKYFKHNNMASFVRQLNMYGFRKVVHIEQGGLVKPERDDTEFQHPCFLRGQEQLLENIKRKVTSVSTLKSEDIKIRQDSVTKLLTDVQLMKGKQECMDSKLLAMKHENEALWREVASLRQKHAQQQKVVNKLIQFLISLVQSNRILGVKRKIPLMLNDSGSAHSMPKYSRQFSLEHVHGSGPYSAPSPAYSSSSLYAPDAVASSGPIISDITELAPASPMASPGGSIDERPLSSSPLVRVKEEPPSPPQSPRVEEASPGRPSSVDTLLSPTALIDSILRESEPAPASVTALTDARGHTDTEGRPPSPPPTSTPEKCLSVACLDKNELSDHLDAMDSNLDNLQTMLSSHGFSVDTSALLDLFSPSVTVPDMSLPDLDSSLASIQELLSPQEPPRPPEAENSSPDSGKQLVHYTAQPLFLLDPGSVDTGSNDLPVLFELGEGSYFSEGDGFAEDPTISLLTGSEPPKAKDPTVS
# Chain of SPIB (Q01892 whole entry): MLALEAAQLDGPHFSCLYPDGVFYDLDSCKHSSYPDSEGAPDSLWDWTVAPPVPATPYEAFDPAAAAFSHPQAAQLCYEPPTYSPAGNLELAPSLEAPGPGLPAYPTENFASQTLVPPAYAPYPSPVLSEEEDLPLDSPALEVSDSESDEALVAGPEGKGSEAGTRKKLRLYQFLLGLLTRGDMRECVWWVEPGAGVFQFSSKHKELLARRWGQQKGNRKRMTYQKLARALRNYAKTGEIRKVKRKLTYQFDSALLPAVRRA
# Chain of ELF1 (P32519 whole entry): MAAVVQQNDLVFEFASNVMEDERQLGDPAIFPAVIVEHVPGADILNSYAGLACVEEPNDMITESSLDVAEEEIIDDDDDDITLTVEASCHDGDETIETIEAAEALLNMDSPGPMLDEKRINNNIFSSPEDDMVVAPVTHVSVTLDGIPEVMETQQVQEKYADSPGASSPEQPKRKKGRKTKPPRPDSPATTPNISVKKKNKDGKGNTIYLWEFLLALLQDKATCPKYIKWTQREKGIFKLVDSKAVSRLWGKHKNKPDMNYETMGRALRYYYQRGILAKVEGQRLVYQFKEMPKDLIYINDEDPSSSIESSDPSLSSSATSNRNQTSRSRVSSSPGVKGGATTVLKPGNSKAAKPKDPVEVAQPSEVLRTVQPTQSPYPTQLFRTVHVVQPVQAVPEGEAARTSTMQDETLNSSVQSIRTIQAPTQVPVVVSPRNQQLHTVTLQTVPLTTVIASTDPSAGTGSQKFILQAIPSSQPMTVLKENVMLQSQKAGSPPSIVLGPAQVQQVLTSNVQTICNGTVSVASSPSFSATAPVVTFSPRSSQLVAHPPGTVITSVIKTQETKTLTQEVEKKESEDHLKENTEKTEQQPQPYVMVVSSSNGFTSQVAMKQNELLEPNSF
# Chain of ELF4 (Q99607 whole entry): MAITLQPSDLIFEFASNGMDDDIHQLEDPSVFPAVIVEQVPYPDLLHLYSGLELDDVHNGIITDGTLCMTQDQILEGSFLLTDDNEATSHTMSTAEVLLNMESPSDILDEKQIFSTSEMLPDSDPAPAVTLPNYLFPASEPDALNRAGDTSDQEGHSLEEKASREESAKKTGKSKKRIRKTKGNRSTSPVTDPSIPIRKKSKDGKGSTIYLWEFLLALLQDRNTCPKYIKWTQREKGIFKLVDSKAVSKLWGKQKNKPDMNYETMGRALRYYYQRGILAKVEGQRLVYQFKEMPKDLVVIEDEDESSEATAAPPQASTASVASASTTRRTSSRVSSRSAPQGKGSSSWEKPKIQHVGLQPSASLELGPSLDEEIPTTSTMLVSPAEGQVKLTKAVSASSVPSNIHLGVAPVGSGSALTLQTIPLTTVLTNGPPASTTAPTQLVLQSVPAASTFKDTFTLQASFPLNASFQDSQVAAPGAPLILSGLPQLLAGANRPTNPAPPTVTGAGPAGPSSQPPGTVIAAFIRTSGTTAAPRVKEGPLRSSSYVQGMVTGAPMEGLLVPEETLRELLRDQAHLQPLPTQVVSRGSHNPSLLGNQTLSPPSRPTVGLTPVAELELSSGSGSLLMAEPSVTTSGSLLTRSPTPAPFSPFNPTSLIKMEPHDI
# Chain of ETV1 (P50549 whole entry): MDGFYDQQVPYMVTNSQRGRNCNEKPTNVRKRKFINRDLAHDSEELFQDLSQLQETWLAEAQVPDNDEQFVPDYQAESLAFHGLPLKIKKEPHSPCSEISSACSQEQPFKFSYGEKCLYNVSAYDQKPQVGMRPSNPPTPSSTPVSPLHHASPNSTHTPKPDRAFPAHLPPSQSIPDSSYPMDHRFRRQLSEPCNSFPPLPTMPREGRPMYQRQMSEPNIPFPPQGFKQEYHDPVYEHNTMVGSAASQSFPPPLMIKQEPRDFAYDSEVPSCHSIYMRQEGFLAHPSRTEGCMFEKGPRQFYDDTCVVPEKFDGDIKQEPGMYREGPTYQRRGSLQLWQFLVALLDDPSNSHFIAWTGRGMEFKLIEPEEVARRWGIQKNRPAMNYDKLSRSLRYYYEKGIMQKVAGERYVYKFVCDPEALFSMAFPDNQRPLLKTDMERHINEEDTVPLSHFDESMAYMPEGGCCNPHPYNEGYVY
# Chain of ETV5 (P41161 whole entry): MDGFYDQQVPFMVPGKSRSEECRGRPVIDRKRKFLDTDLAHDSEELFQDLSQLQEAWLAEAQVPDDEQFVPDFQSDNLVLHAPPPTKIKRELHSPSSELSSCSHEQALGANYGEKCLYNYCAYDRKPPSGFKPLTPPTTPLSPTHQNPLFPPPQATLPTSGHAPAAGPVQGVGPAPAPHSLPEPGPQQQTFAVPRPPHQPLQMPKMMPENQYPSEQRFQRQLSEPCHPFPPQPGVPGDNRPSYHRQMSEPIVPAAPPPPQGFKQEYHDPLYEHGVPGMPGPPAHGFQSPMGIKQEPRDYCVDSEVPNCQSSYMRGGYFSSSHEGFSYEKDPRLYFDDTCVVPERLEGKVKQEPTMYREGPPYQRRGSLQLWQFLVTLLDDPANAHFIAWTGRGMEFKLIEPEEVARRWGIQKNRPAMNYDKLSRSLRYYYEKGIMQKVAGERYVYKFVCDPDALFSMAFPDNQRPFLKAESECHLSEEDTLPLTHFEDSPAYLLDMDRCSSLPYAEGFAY
sequence,measurement,setting,value
TATTCA,binding signal,FLI1,"1.31 fold enrichment (6-mer frequency, TF over GST control)"
same,binding signal,ELK1,"1.26 fold enrichment (6-mer frequency, TF over GST control)"
same,binding signal,GABPA,"1.23 fold enrichment (6-mer frequency, TF over GST control)"
same,binding signal,ERG,"1.29 fold enrichment (6-mer frequency, TF over GST control)"
same,binding signal,ELF1,"1.38 fold enrichment (6-mer frequency, TF over GST control)"
same,binding signal,EHF,"1.32 fold enrichment (6-mer frequency, TF over GST control)"
same,binding signal,SPI1,"1.29 fold enrichment (6-mer frequency, TF over GST control)"
same,binding signal,SPIB,"1.27 fold enrichment (6-mer frequency, TF over GST control)"
same,binding signal,ELK3,"1.35 fold enrichment (6-mer frequency, TF over GST control)"
same,binding signal,FEV,"1.28 fold enrichment (6-mer frequency, TF over GST control)"
same,binding signal,ETV5,"1.33 fold enrichment (6-mer frequency, TF over GST control)"
same,binding signal,HSF1,"1.32 fold enrichment (6-mer frequency, TF over GST control)"
same,binding signal,SPIC,"1.47 fold enrichment (6-mer frequency, TF over GST control)"
same,binding signal,ELF4,"1.29 fold enrichment (6-mer frequency, TF over GST control)"
same,binding signal,ELK4,"1.33 fold enrichment (6-mer frequency, TF over GST control)"
same,binding signal,ETV2,"1.35 fold enrichment (6-mer frequency, TF over GST control)"
same,binding signal,ELF3,"1.31 fold enrichment (6-mer frequency, TF over GST control)"
same,binding signal,CRX,"1.42 fold enrichment (6-mer frequency, TF over GST control)"
same,binding signal,ETV1,"1.28 fold enrichment (6-mer frequency, TF over GST control)"

# Source: article PMC7862700, “An all-to-all approach to the identification of sequence-specific readers for epigenetic DNA modifications on cytosine”
